Records with an inconclusive call do not appear. Activity calls are given as the source filed them. Calls come from the whole dose curve; as a rule, active = well fitted curve in the direction sought with a large enough effect; inconclusive = small, poorly fitted or top-dose-only effect, or another doubt; inactive = no such curve, though single readings can be large; an effect the other way counts as inactive or inconclusive. Where a SMILES comes first, the peptide text is derived from it. Bridges are numbered along the chain shown (N, C = ends). [ ]: non-standard residue; d: D form. hArg = N=C(N)NCCCC[C@H](N)C(=O)O; Mpa = O=C(O)CCS
Tests used:
[1] = qHTS of pediatric cancer cell lines to identify multiple opportunities for drug repurposing: Primary screen for MG 63 (6-TG R) cells (AID 1347105); note: nearly all actives have a fitted effect of over 50% in size
In short: (§1)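 Readout: CellTiter-Glo luminescence, 48 h treatment. Controls DMSO (neutral) and bortezomib 2.3 µM final (positive). Potency and efficacy taken from primary-screen concentration-response curves.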

[2] = qHTS of pediatric cancer cell lines to identify multiple opportunities for drug repurposing: Primary screen for control Hh wild type fibroblast cells (AID 1347106);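 note: series mostly up to about 46 µM; a drop in luminescence marks cytotoxicity and a rise apparent proliferation; nearly all actives have a fitted effect of over 55% in size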
In short: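 Cells (500-1,000/well) in growth media were settled 5 h at 37 degrees C, then given compounds for 48 h. Viability was read as CellTiter-Glo luminescence. Primary runs used MIPE at 11 points (0.78 nM-46 µM) and NPC at 8 points (0.59 nM-46 µM); follow-ups used 11 points.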

[3] = qHTS of pediatric cancer cell lines to identify multiple opportunities for drug repurposing: Primary screen for Rh30 cells (AID 1347107); note: series mostly up to about 46 µM; nearly all actives have a fitted effect of over 75% in size
In short: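 Cells (500-1,000/well) rested 5 h, then received compounds for 48 h; metabolically active cells were measured by CellTiter-Glo luminescence. Final concentrations spanned up to 46 µM (MIPE, 11-point) or 0.59 nM-46 µM (NPC, 8-point) in primary screens, 11-point in follow-ups.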

[4] = qHTS of pediatric cancer cell lines to identify multiple opportunities for drug repurposing: Primary screen for Rh41 cells (AID 1347108);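 note: series mostly up to about 46 µM; luminescence drop marks cytotoxic hits; nearly all actives have a fitted effect of over 70% in size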
In short: as §1

Measured: outcome

c1ccc2[nH]ccc2c1
inactive: [1] | [2] | [3]

NC(=O)CC[C@@H](N)C(=O)O
inactive: [1] | [2] | [3]

CCC(C)(CN(C)C)OC(=O)c1ccccc1 (stereo not drawn)
inactive: all assays above

NC(=O)[C@@H]1CSSCCC(=O)N[C@@H](CCCCN=C(N)N)C(=O)NCC(=O)N[C@@H](CC(=O)O)C(=O)N[C@@H](Cc2c[nH]c3ccccc23)C(=O)N2CCC[C@H]2C(=O)N1 ([Mpa][hArg]GDWPC-NH2; disulfide 1-7)
inactive: all assays above

CC(C(=O)O)c1ccc2c(c1)Cc1cccnc1O2 (stereo not drawn)
inactive: [1] | [2] | [3]

CCCCCCCCCCCCCCCCC(C(=O)O)C(O)(CC(=O)O)C(=O)O (stereo not drawn)
inactive: [1] | [2] | [3]

CC(C)=CCC/C(C)=C/CO
inactive: [1] | [2] | [3]

CC[C@]12CCCN3CCc4c(n(c5ccccc45)[C@@](O)(C(=O)OC)C1)[C@@H]32
inactive: all assays above

O=c1[nH]c(=O)n([C@H]2C[C@H](O)[C@@H](CO)O2)cc1I
inactive: [1] | [2] | [3]

O=C1C(c2[nH]c3ccccc3c2O)=Nc2ccccc21
inactive: [1] | [2] | [3]

COc1cc(O)cc(O)c1
inactive: [1] | [2] | [3]

O=C(O)c1ccccc1OP(=O)(O)O
inactive: [1] | [2] | [3]

Cc1c(NC(=O)c2cccnc2)c(=O)n(-c2ccccc2)n1C
inactive: [1] | [2] | [3]

NC(N)=NS(=O)(=O)c1ccc(N)cc1
inactive: all assays above

CC(O)CCCCn1c(=O)c2c(ncn2C)n(C)c1=O (stereo not drawn)
inactive: [1] | [2] | [3]

CCCCCC(N)=O
inactive: [1] | [2] | [3]

Cc1c(Cn2ccnc2)c2ccccc2n1CCC(=O)O
inactive: all assays above

CN1CCN(C(=O)C2CCCCC2)CC1
inactive: [1] | [2] | [3]

Cc1c(C)c2c(c(C)c1OC(=O)c1cccnc1)CC[C@@](C)(CCC[C@H](C)CCC[C@H](C)CCCC(C)C)O2
inactive: all assays above

CC(=O)SC[C@@H](Cc1ccccc1)C(=O)NCC(=O)OCc1ccccc1
inactive: [1] | [2] | [3]

O=C(NCC(O)CO)c1c(I)c(C(=O)NCC(O)CO)c(I)c(N(CCO)C(=O)CO)c1I (stereo not drawn)
inactive: [1] | [2] | [3]

CC(=O)N[C@@H](CC(C)C)C(=O)O
inactive: all assays above

CN[C@@H]1[C@@H](O)[C@@H](O[C@@H]2[C@H](O)[C@H](O[C@H]3OC(CN)=CC[C@H]3N)[C@@H](N)C[C@H]2N)OCC1(C)O (stereo partly drawn)
inactive: all assays above

O=C(O)/C=C/c1ccc(Cn2ccnc2)cc1
inactive: all assays above

O=C(O)[C@@H]1[C@H]2C[C@H]3c4[nH]c5ccccc5c4CCN3C[C@@H]2CC[C@@H]1O
inactive: [1] | [2] | [3]

C[N+](C)(C)CC[N+]1(C)Cc2c(Cl)c(Cl)c(Cl)c(Cl)c2C1
inactive: all assays above

C[C@]1(Cn2ccnn2)[C@H](C(=O)O)N2C(=O)C[C@H]2S1(=O)=O
inactive: all assays above

Cc1ccc(C(C)C)c(O)c1
inactive: [1] | [2] | [3]

CC(=O)N(CC(O)CN(C(C)=O)c1c(I)c(C(=O)NCC(O)CO)c(I)c(C(=O)NCC(O)CO)c1I)c1c(I)c(C(=O)NCC(O)CO)c(I)c(C(=O)NCC(O)CO)c1I (stereo not drawn)
inactive: all assays above

NC(=O)N[C@@H](CCC(=O)O)C(=O)O
inactive: [1] | [2] | [3]

CC(=O)N1C[C@H](O)C[C@H]1C(=O)O
inactive: [1] | [2] | [3]

O=C(O)COC(=O)Cc1ccccc1Nc1c(Cl)cccc1Cl
inactive: all assays above

CC(C)CCOC(=O)c1ccc(N(C)C)cc1
inactive: all assays above

Nc1ccncc1N
inactive: [1] | [2] | [3]

CC(CSC(=O)c1ccccc1)C(=O)N1C[C@@H](Sc2ccccc2)C[C@H]1C(=O)O (stereo partly drawn)
inactive: all assays above

NNc1nnc(NN)c2ccccc12
inactive: [1] | [2] | [3]

Cc1ccc(S(=O)(=O)NC(=O)NC2CCCCC2)cc1
inactive: [1] | [2] | [3]

O=C(O)Cn1c(C(=O)Nc2nc(-c3ccccc3Cl)cs2)cc2ccccc21
inactive: [1] | [2] | [3]

CC(C)C[C@@H](N)C(=O)O
inactive: all assays above

CC(C)(C)NCC(O)COc1cccc2c1CCC(=O)N2 (stereo not drawn)
inactive: all assays above

CN/C(=C\[N+](=O)[O-])NCCSCc1csc(CN(C)C)n1
inactive: all assays above

O=C(CCBr)N1CCN(C(=O)CCBr)CC1
inactive: all assays above

O=C1CC[C@@H](C(=O)O)N1
inactive: all assays above

Cc1cc(C)nc(NS(=O)(=O)c2ccc(N)cc2)n1
inactive: all assays above

Source: PubChem BioAssay (NCATS)
